Assay results taken from the supplement of paper PMC6555819.

Legend:
Experiment in all cases: PBM binding z-score (relative to random genomic background probes); higher = stronger binding; sequences stand for … in GC…GCGATTGACAGCGTAGAATGAAGG
[1] = test system: FXR:RXRa (NR concentration 270 nM, RXRa partner concentration 90 nM)
Procedure, shortened: (§1)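 Each nuclear receptor dimer, without ligand, was incubated for 1 h on custom Agilent 4×180K protein-binding microarrays. Binding was detected with antibodies against each partner (one per run), and scanned fluorescence was regression-normalized. The binding z-scores are referenced to random human genomic background probes.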

[2] = test system: LXRa:RXRa (NR concentration 270 nM, RXRa partner concentration 90 nM)
Procedure, shortened: as §1

[3] = test system: LXRa homodimer (NR concentration 270 nM)
Procedure, shortened: as §1

[4] = test system: LXRb:RXRa (NR concentration 270 nM, RXRa partner concentration 90 nM)
Procedure, shortened: as §1

[5] = test system: LXRb homodimer (NR concentration 270 nM)
Procedure, shortened: as §1

[6] = test system: PPARa:RXRa (NR concentration 270 nM, RXRa partner concentration 90 nM)
Procedure, shortened: as §1

[7] = test system: PPARg:RXRa (NR concentration 180 nM, RXRa partner concentration 90 nM)
Procedure, shortened: as §1

[8] = test system: PPARg:RXRa 270nM:90nM, anti-RXR (NR concentration 270 nM, RXRa partner concentration 90 nM)
Procedure, shortened: as §1

[9] = test system: PPARg:RXRa 30nM:10nM, anti-RXR (NR concentration 30 nM, RXRa partner concentration 10 nM)
Procedure, shortened: as §1

[10] = test system: PPARg:RXRa 90nM:30nM, anti-RXR (NR concentration 90 nM, RXRa partner concentration 30 nM)
Procedure, shortened: as §1

Row | Sequence | PBM binding z-score [1] | PBM binding z-score [2] | PBM binding z-score [3] | PBM binding z-score [4] | PBM binding z-score [5] | PBM binding z-score [6] | PBM binding z-score [7] | PBM binding z-score [8] | PBM binding z-score [9] | PBM binding z-score [10]
1 | TAGCCTAGGTCATTCAGAGGCCAGTATAGAAAGC | 4.56 | 3.63 | 0.829 | 2.82 | 0.598 | 3.63 | 2.34 | 2.29 | 0.542 | 1.47
2 | TCGATTAGTTGATTAGGGCAACCGAAACAGCGGA | -1.31 | -0.186 | -0.313 | 0.118 | -0.308 | 0.322 | 0.147 | 1.25 | 2.88 | 2.19
3 | ATCGAAAGGTCGTGAGGTGAATATACAGAAAGGC | 5.8 | 4.42 | 0.33 | 3.66 | 0.583 | 5.66 | 4.88 | 4.97 | 2 | 3.71
4 | CCGACTGGGGCAGAAAGGTTACCGTACCATCCGG | 0.26 | 0.695 | -0.0357 | 1.01 | -1.05 | 2.4 | 1.54 | 2.95 | 0.724 | 2.38
5 | GCTTGTAGATCAATGTTAAGAAAGACTAAGCTAA | -0.421 | -0.43 | -0.434 | -0.517 | -0.377 | -0.584 | -0.00589 | -0.385 | -0.425 | -0.416
6 | TCTTGTAGGTCAGCAGGTTAAGAAAGCTGGCCAA | 3.31 | 2.55 | 0.186 | 2.16 | 0.418 | 4.35 | 6.77 | 5.91 | 4.19 | 5.71
7 | AGTCAAATTTCAGGACGAGGTAACGTAAAGCACG | 0.0503 | -0.145 | 0.0565 | 0.0191 | -0.153 | -0.229 | 0.688 | -0.178 | -0.0529 | -0.261
8 | CAAACTAGGTTAAGAGGTCAAAGTCCGCTTCCCG | 5.61 | 5.82 | 6.25 | 4.8 | 1.58 | 5.87 | 7.84 | 7.23 | 5.52 | 7.19
9 | ATCTCTAGGTAACCAGTTCAGTGAAAGAGAGGAC | 0.76 | 0.635 | 0.481 | 0.706 | 1 | 1.26 | 1.06 | 1.24 | 0.669 | 0.873
10 | TCTGCTAGGTCAACGATGGTCAGCTATTCTGCTA | 3.16 | 2.62 | -0.457 | 1.39 | -0.158 | 3.15 | 2.42 | 2.96 | 2 | 2.29
11 | CGAACTAGGTCATCCAGGACAGTTAATACATTGA | 4.18 | 2.59 | 0.501 | 2.29 | 0.155 | 4.77 | 7.57 | 6.32 | 3.81 | 5.9
12 | CCGAGTAGGTTATGGGGCATTTAGGCAACGGTGA | 0.297 | 0.407 | 0.011 | 0.603 | -0.473 | 2.22 | 3.51 | 4.47 | 2.4 | 4.37
13 | GCTAGTTGGTCAGTAAAAGGTCACACTCCGGTCG | 3.15 | 4.29 | 4.97 | 3.76 | 0.637 | 4.19 | 2.49 | 4.24 | 1.86 | 3.7
14 | CTACCAAGGTGAACAAGGTCGTTGACTACTATTC | 1.83 | 1.79 | 0.0971 | 1.79 | -0.0485 | 2.65 | 1.41 | 1.68 | 0.448 | 0.985
15 | AGTCAAAGTTCATATAGGTAACGTAAGATATGCT | 6.32 | 5.7 | 5.15 | 3.66 | 2.13 | 4.62 | 6.76 | 6.08 | 3.4 | 5.1
16 | CCTTACGGGCCACTGACAGGTTATAGCATTTGGA | -0.0975 | -0.00158 | 0.136 | -0.0299 | -0.59 | 0.315 | 0.415 | 0.0355 | -0.0145 | -0.254
17 | ACAATTAGTTGACTTAGGGCAACCGATACGACGC | 0.279 | 0.33 | 0.565 | 0.0599 | 0.612 | 0.00256 | 1.03 | 0.396 | 0.353 | 0.139
18 | GCTGGTAGGTCAACTGATGGTCAGCTAAAGCTCG | 4.7 | 3.62 | 0.696 | 2.66 | 0.322 | 4.64 | 4.59 | 4.72 | 1.84 | 3.71
19 | GATACAGGATCAAGGCCAGAGTACGCGTATTGAT | -0.429 | -0.625 | -0.269 | -0.535 | -0.452 | -0.133 | 0.979 | 0.356 | 0.0722 | 0.052
20 | TAGCATAGGTCAGATCGGGCCAGTATACGCTATA | 3.66 | 2.95 | -0.198 | 2.08 | -0.138 | 3.38 | 1.65 | 1.67 | 0.311 | 1.05
21 | TCAGACAGGTGATGGTAACTCAGGTACGCAGTCG | 0.415 | 0.602 | 0.0587 | 0.648 | -0.117 | 1.16 | 0.601 | 1.7 | 3.35 | 2.55
22 | TGAATGAGGTTATAAGATCAGGGTACGTTGCAAA | 1.46 | 1.39 | 0.0526 | 1.44 | 0.315 | 2.72 | 1.53 | 1.96 | 0.789 | 1.23

Row | Sequence | PBM binding z-score [1] | PBM binding z-score [2] | PBM binding z-score [3] | PBM binding z-score [4] | PBM binding z-score [5] | PBM binding z-score [6] | PBM binding z-score [7] | PBM binding z-score [8] | PBM binding z-score [9] | PBM binding z-score [10]
23 | TAGCCTAGGTCATTGGCCAGTATACCACGCGAAC | 4.93 | 3.34 | 0.738 | 2.61 | 0.254 | 3.41 | 2.4 | 2.49 | 0.453 | 1.44
24 | CCAGACAGGTGAAAGGTAACTCATTCTGGTACGC | 0.79 | 0.853 | 0.0278 | 1.09 | -0.276 | 3.51 | 5.48 | 6.19 | 3.72 | 6.34
25 | CCTAGTTGGTCAGGACGTCACACACCGGATATGA | -0.0966 | 0.0885 | 0.373 | -0.0236 | 0.306 | -0.286 | 0.962 | 0.0606 | -0.177 | 0.147
26 | AGAATGCGGTTATACGTAGATCAGGGAAGAAAGT | -0.295 | 0.056 | -0.263 | -0.408 | -0.59 | -0.235 | 0.152 | -0.304 | -0.0964 | -0.139
27 | ATATGTAGGTTACACCCGGGTCATTCAGGCTATG | 2.03 | 4.01 | 1.46 | 3.12 | 0.769 | 4.84 | 6.51 | 5.36 | 3.01 | 4.69
28 | GCTTACGGCTCAAAGGTTATAGCATGAATAGAAT | 0.876 | 1.45 | 0.0597 | 1.7 | -0.639 | 2.62 | 2.18 | 3.88 | 1.46 | 3.1
29 | TCTATTAGTTGAAGGGCAACCTACGAGTCCGTTT | 0.82 | 0.87 | 0.394 | 0.789 | 0.451 | 0.702 | 0.121 | 1.88 | 3.44 | 2.53
30 | TTACCAAGGTGAGCTGAGGTCGGTGATCCAACTC | 0.603 | 0.222 | -0.197 | 0.0956 | -1.13 | 1.07 | 0.209 | 0.517 | -0.0845 | 0.37
31 | CCTAGTTGGTCAAGGTGACACACGCTATAGGTAC | 0.697 | 0.276 | 0.273 | 0.592 | 0.0749 | 1.33 | 1.71 | 1.93 | 0.466 | 1.32
32 | TCAGGCAGGTGAAGGTAACTCAGGTACGCAGTCG | 0.263 | 1.12 | -0.208 | 0.558 | -0.936 | 0.851 | 0.226 | 1.2 | 2.13 | 1.73
33 | ACTACAGGGTCACTAGGCCAGAGTAGGTACGAAT | 6.17 | 3.51 | -0.237 | 3.18 | 0.0917 | 5.65 | 7.54 | 5.96 | 2.62 | 5.05
34 | ACTAGCAGGCAAAGGGTCACTCAAGATTAGTCCG | 2.62 | 2.93 | 0.422 | 2.94 | -0.218 | 4.2 | 5.28 | 5.86 | 4.68 | 6.43
35 | GCATATGGGTAATACAAGGTGAAAGTCCGATTGT | 0.428 | 1.27 | 0.16 | 0.226 | -0.552 | 1.46 | 0.928 | 1.03 | 0.412 | 0.777
36 | GCTATTAGTTGAAAGGGCAACGGAATGATTCTCG | 0.364 | 0.524 | 0.225 | 0.73 | -0.171 | 2.5 | 2.45 | 4.33 | 2.24 | 4.02
37 | GCTGCCAGGTCAACTGATGGTCAGCTAAAGCTCG | 4.84 | 3.82 | 0.113 | 2.73 | 0.00556 | 4.4 | 2.42 | 3.09 | 0.281 | 1.61
38 | CGAACTAGGTCATTGAGAGGACAGTGAATAGTAA | 3.94 | 2.78 | 0.422 | 1.87 | -0.333 | 4.37 | 7.29 | 5.99 | 3.89 | 5.45
39 | TCTTGTAGATCAACAGGAGGGTAAGAAAGATCGA | 0.289 | 0.24 | -0.818 | 0.0772 | -0.238 | 0.374 | -0.102 | 1.06 | 2.25 | 1.7
40 | ACTTACGGGTCAACGATGTTATAGCACGCGTATA | 6.28 | 4.04 | 0.405 | 3.64 | 0.787 | 5.53 | 4.83 | 5.13 | 2.07 | 3.75
41 | TCTATTAGTTGAATAGGGCAACCGAAACAGCGGA | 0.393 | 0.654 | -0.213 | 0.664 | 0.0451 | 1.16 | 0.438 | 1.92 | 3.61 | 2.81
42 | CATACAGGGTCAGCTAGGCCGGAGTAGGGACGGC | 4.6 | 2.61 | -0.304 | 1.86 | 0.54 | 3.9 | 2.9 | 2.96 | 0.304 | 1.69
43 | AAAGACAGGTGAGTGAAGGTAACTCAGCTGGACG | 0.449 | 0.399 | -0.509 | -0.0849 | -0.324 | 0.472 | 0.63 | 0.239 | -0.273 | 0.0365
44 | CCTACTGGGCTACGAAAGGTCATTGATTCAGTGA | 3.53 | 6.04 | 6.54 | 4.66 | 0.251 | 4.28 | 2.77 | 4.36 | 2.08 | 3.64
